The sample as a whole holds a higher share of hits than the screen did.
miR122 inh: miR-122 suppressors via Renilla sensor increase, primary screen, cell-based, Huh7 psiCHECK-miR122, Renilla luciferase, single point; 48 h; activation, % at 12.5 µM; 0.14% of 340,000 active; AID 623901, 2012;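 active = mean activation of 30% or more, with every replicate also reaching 30%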;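 note: higher luciferase signal means stronger suppression of miR-122 activity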
Numbers stand for hits; - = inactive.

SMILES	miR122 inh
C[C@H](CO)N1C[C@H](C)[C@H](CN(C)C(=O)Nc2ccccc2)Oc2cc(-c3cccc(C(=O)N(C)C)c3)ccc2S1(=O)=O	-
C/C=C/c1cnc2c(c1)C(=O)N([C@@H](C)CO)C[C@@H](C)[C@H](CN(C)C(=O)c1cccnc1)O2	-
CO[C@H]1CN(C)C(=O)c2cc(NC(C)=O)ccc2OC[C@@H](C)N(C(=O)c2ccccc2)C[C@@H]1C	-
CCC(=O)N(C)C[C@@H]1Oc2ncc(C#C[C@@H](C)O)cc2C(=O)N([C@@H](C)CO)C[C@@H]1C	-
C[C@H](NC(=O)C[C@H]1CC[C@@H]2[C@@H](COc3ccc(NS(=O)(=O)c4ccc(Cl)cc4)cc3C(=O)N2C)O1)c1ccccc1	45.0
C[C@@H]1CN([C@@H](C)CO)C(=O)Cc2cc(NC(=O)Nc3ccc(C(F)(F)F)cc3)ccc2O[C@H]1CN(C)CC1CCCCC1	31.5
CN1C(=O)c2cc(NC(=O)c3ccc(C(F)(F)F)cc3)ccc2OC[C@H]2O[C@H](CC(=O)NCc3ccc4c(c3)OCO4)CC[C@H]21	33
O=S(=O)(c1ccccc1F)N1CC[C@@H]2[C@@H](CO)Nc3ccc(-c4ccc(F)cc4)cc3[C@@H]21	-
CCC(=O)Nc1ccc2c(c1)OC[C@@H](C)N(C(=O)CN1CCOCC1)C[C@H](C)[C@H](OC)CN(C)C2=O	-
COc1ccc(NC(=O)CCN2C(=O)c3ccccc3C2=O)cc1	-
C/C=C/c1cnc2c(c1)C(=O)N([C@H](C)CO)C[C@@H](C)[C@H](CN(C)C(=O)Cc1cccnc1)O2	-
C[C@@H]1CN([C@@H](C)CO)S(=O)(=O)c2ccc(C3=CCCCC3)cc2O[C@@H]1CN(C)C(=O)Nc1ccc2c(c1)OCO2	46.3
CC(=O)N(C)C[C@H]1Oc2cc(C#C[C@@H](C)O)ccc2S(=O)(=O)N([C@@H](C)CO)C[C@H]1C	-
CN(C)CCCNC(=O)C[C@@H]1CC[C@H]2[C@H](COc3ccc(NC(=O)c4cccc(F)c4)cc3C(=O)N2C)O1	42
C[C@H](O)C#Cc1cnc2c(c1)C(=O)N([C@@H](C)CO)C[C@@H](C)[C@@H](CN(C)C(=O)CN(C)C)O2	-
C=CCc1c(OC)ccc2ccc(=O)oc12	31.5
CCCC(=O)Nc1ccc2c(c1)OC[C@@H](C)N(C(C)=O)C[C@H](C)[C@@H](OC)CN(C)C2=O	-
C[C@H]1CN([C@@H](C)CO)C(=O)c2cc(Br)cnc2O[C@H]1CN(C)Cc1ccccn1	-
COc1cccc(-c2ccc3c(c2)O[C@@H](CN(C)C(C)=O)[C@@H](C)CN([C@H](C)CO)S3(=O)=O)c1	-
C[C@@H]1CN([C@@H](C)CO)C(=O)c2cc(C#C[C@@H](C)O)cnc2O[C@H]1CN(C)C(=O)CN(C)C	-
C[C@H](CO)N1C[C@H](C)[C@H](CN(C)S(=O)(=O)c2cn(C)cn2)Oc2ncc(-c3cccc(C(F)(F)F)c3)cc2C1=O	-
CCCC#Cc1ccc2c(c1)O[C@H](CN(C)C(=O)c1cccnc1)[C@H](C)CN([C@@H](C)CO)S2(=O)=O	-
C[C@H](CO)N1C[C@H](C)[C@@H](CN(C)Cc2cncnc2)Oc2ncc(-c3cncnc3)cc2C1=O	-
COCC#Cc1cnc2c(c1)C(=O)N([C@H](C)CO)C[C@H](C)[C@H](CN(C)C(=O)Nc1c(C)noc1C)O2	-
CCC(=O)Nc1ccc2c(c1)OC[C@H](C)N(C(=O)c1ccccc1F)C[C@H](C)[C@@H](OC)CN(C)C2=O	-
SMILES	miR122 inh
COc1ccc(S(=O)(=O)N(C)C[C@@H]2Oc3cc(-c4ccccc4OC)ccc3S(=O)(=O)N([C@@H](C)CO)C[C@H]2C)cc1	-
C[C@@H]1CN([C@@H](C)CO)C(=O)c2cc(/C=C/c3ccccc3)cnc2O[C@H]1CN(C)C(=O)c1ccncc1	-
C[C@@H]1CN([C@H](C)CO)S(=O)(=O)c2ccc(C#Cc3ccc(F)cc3)cc2O[C@H]1CN(C)S(C)(=O)=O	-
C[C@H]1CN([C@@H](C)CO)S(=O)(=O)c2ccc(C#Cc3ccccc3)cc2O[C@@H]1CN(C)C(=O)Nc1ccc2c(c1)OCO2	-
C=CCNC(=S)NNC(=O)c1cccn(Cc2ccc(Cl)c(Cl)c2)c1=O	71
CC(C)C#Cc1ccc2c(c1)O[C@H](CN(C)C(=O)CN(C)C)[C@@H](C)CN([C@@H](C)CO)S2(=O)=O	-
COc1cccc(CNC(=O)C[C@@H]2CC[C@H]3[C@H](COc4ccc(NS(=O)(=O)c5ccccc5F)cc4C(=O)N3C)O2)c1	37
C[C@H]1CN([C@@H](C)CO)S(=O)(=O)c2ccc(C#Cc3ccncc3)cc2O[C@@H]1CN(C)C(=O)C1CCCCC1	-
C[C@@H]1CN([C@@H](C)CO)S(=O)(=O)c2ccc(C#CCC3CCCC3)cc2O[C@H]1CN(C)C(=O)c1ccccn1	-
O=C(NC[C@H]1N[C@H](CO)[C@H]1c1ccccc1)c1ccccc1F	-
COc1ccc(C#Cc2ccc3c(c2)O[C@H](CN(C)C(=O)CN2CCOCC2)[C@@H](C)CN([C@@H](C)CO)S3(=O)=O)cc1	42.8
COCC#Cc1cnc2c(c1)C(=O)N([C@H](C)CO)C[C@@H](C)[C@H](CN(C)C(=O)Nc1ccccc1OC)O2	-
C[C@H](CO)N1C[C@H](C)[C@@H](CN(C)C(=O)c2cccc(F)c2)Oc2ncc(-c3cccc(F)c3)cc2C1=O	-
C[C@@H]1CN([C@@H](C)CO)S(=O)(=O)c2ccc(C#Cc3ccccc3F)cc2O[C@@H]1CN(C)C(=O)c1ccc2c(c1)OCO2	41
CCC(=O)Nc1ccc2c(c1)OC[C@H](C)N(C(=O)c1ccccc1F)C[C@H](C)[C@H](OC)CN(C)C2=O	-
C[C@@H]1CN([C@H](C)CO)C(=O)c2cc(-c3ccc(F)cc3)cnc2O[C@H]1CN(C)Cc1cccnc1	-
COCC(=O)N(C)C[C@H]1Oc2ncc(C#Cc3ccncc3)cc2C(=O)N([C@@H](C)CO)C[C@H]1C	-
C/C=C/c1ccc2c(c1)O[C@@H](CN(C)Cc1ccccc1F)[C@H](C)CN([C@@H](C)CO)S2(=O)=O	-
C[C@@H](O)C#Cc1ccc2c(c1)O[C@@H](CN(C)C(=O)c1ccncc1)[C@@H](C)CN([C@@H](C)CO)S2(=O)=O	-
O=C(C1CCCCC1)N1C[C@@H]2[C@H](c3ccccc31)[C@H](CO)N2Cc1ccccc1Cl	40
C[C@H](CO)N1C[C@H](C)[C@@H](CN(C)CC2CCCCC2)OCCCC[C@H](C)Oc2ccc(NC(=O)Nc3cccc4ccccc34)cc2C1=O	34.0
C[C@@H]1CN([C@@H](C)CO)C(=O)Cc2cc(N(C)C)ccc2O[C@@H]1CN(C)Cc1ccc(C(=O)Nc2ccccc2N)cc1	-
CC(C)C#Cc1cnc2c(c1)C(=O)N([C@@H](C)CO)C[C@H](C)[C@H](CN(C)C(=O)c1ccccc1)O2	-
C[C@H](CO)N1C[C@H](C)[C@H](CN(C)Cc2ccccc2)Oc2ncc(-c3cncnc3)cc2C1=O	-
CCC(=O)N(C)C[C@@H]1Oc2ncc(C#Cc3cccnc3)cc2C(=O)N([C@H](C)CO)C[C@@H]1C	-
SMILES	miR122 inh
CC(C)CC#Cc1ccc2c(c1)O[C@H](CN(C)C(=O)NC1CCCC1)[C@@H](C)CN([C@@H](C)CO)S2(=O)=O	-
CO[C@@H]1CN(C)C(=O)c2cc(NC(=O)Cc3ccccc3)ccc2OC[C@@H](C)N(CCc2ccccc2)C[C@H]1C	-
COc1ccccc1-c1ccc2c(c1)O[C@H](CN(C)S(=O)(=O)c1ccc(C)cc1)[C@@H](C)CN([C@@H](C)CO)S2(=O)=O	-
COc1cc2c(cc1OC)C(c1ccc(-c3ccc(Cl)c(Cl)c3)o1)=NCC2	44
CCC(=O)N(C)C[C@H]1Oc2ncc(C#C[C@H](C)O)cc2C(=O)N([C@H](C)CO)C[C@H]1C	-
COc1ccc(C(=O)Nc2ccc3c(c2)OC[C@@H](C)N(C)C[C@H](C)[C@H](OC)CN(C)C3=O)cc1	-
C[C@@H](O)C#Cc1ccc2c(c1)O[C@H](CN(C)C)[C@@H](C)CN([C@@H](C)CO)S2(=O)=O	-
Cc1noc(C)c1NC(=O)N(C)C[C@H]1Oc2cc(C#CCC(C)C)ccc2S(=O)(=O)N([C@@H](C)CO)C[C@H]1C	-
